# Unmarked numbers belong to inactive results.
# Assays:
# Assay in all cases: log2 ratio of Biotin-Ahx-Ub-VS probe labelling (fragment/DMSO); higher = less target engagement (more negative = stronger competition), active = hit call of the paper (q ≤ 0.05, log2 ratio ≤ -1)
# Conditions in all cases: compound concentration: 200 uM; treatment time: 3 h
# OTUD6B = molecular target: T1, OTUD6B (UniProt Q8N6M0)
# T1 sequence (whole entry): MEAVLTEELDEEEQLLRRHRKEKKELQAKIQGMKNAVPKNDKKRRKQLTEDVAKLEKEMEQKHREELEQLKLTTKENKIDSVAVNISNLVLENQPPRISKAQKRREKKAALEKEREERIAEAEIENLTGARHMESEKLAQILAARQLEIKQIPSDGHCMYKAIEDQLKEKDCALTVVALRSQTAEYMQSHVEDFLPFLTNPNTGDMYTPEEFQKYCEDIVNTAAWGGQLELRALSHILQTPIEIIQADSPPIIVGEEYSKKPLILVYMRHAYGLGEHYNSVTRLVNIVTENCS
# Summary of the method: (§1)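 Triplicate samples of HEK293T lysate, 495 µg each, received fragment at 200 µM or vehicle for 3 h, followed by Biotin-Ahx-Ub-VS (0.5 µM final) for 1 h. After NeutrAvidin enrichment of labelled DUBs and LysC/trypsin digestion, peptides were run by diaPASEF LC-MS/MS. The values are average log2 fragment/vehicle ratios from global-median-normalised Spectronaut label-free quantities, tested by unpaired t-test on proteins having ≥2 unique peptides.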
# OTUD7B = molecular target: T2, OTUD7B (UniProt Q6GQQ9)
# T2 sequence (whole entry): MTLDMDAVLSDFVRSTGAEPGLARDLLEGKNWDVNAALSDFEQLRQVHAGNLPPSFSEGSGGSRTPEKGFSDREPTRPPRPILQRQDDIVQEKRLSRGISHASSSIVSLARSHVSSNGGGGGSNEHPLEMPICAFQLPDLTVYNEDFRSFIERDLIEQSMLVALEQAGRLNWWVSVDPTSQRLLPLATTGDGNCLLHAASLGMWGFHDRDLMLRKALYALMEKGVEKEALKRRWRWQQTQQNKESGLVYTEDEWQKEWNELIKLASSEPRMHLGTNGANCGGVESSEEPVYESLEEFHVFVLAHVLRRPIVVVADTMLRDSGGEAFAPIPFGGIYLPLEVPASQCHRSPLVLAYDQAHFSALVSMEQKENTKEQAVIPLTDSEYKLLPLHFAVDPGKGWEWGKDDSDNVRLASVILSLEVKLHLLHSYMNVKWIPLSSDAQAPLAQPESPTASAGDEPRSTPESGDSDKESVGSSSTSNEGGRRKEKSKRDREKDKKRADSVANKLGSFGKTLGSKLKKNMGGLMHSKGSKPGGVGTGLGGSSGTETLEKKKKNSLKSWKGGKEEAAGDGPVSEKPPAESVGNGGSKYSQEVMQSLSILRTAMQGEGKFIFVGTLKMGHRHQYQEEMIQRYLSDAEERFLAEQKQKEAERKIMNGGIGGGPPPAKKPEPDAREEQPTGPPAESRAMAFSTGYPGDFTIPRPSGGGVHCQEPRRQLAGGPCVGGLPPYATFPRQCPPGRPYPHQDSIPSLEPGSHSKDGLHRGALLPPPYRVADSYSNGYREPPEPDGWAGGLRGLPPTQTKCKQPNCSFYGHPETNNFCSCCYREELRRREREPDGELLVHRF
# Summary of the method: as §1
# PRPF8 = PRPF8 (UniProt Q6P2Q9)
# Summary of the method: as §1
# PSMD7 = molecular target: T3, PSMD7 (UniProt P51665)
# T3 sequence (whole entry): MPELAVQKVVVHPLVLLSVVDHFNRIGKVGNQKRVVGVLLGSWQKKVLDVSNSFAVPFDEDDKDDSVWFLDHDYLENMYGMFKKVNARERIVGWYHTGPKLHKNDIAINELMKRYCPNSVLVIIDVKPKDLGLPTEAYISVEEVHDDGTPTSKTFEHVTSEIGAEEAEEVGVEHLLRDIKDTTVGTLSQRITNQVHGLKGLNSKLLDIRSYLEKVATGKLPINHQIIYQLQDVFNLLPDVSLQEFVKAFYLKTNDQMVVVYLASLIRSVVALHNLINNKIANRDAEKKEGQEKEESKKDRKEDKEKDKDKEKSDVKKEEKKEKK
# Summary of the method: as §1
# UCHL1 = UCHL1 (UniProt P09936)
# Summary of the method: as §1
# UCHL3 = molecular target: T4, UCHL3 (UniProt P15374)
# T4 sequence (whole entry): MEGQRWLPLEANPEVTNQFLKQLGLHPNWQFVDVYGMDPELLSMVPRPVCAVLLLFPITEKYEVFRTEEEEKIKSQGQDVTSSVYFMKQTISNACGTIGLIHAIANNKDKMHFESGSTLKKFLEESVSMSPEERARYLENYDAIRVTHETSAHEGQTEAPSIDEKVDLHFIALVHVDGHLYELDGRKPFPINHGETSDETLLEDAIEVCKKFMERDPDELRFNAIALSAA
# Summary of the method: as §1
# UCHL5 = molecular target: T5, UCHL5 (UniProt Q9Y5K5)
# T5 sequence (whole entry): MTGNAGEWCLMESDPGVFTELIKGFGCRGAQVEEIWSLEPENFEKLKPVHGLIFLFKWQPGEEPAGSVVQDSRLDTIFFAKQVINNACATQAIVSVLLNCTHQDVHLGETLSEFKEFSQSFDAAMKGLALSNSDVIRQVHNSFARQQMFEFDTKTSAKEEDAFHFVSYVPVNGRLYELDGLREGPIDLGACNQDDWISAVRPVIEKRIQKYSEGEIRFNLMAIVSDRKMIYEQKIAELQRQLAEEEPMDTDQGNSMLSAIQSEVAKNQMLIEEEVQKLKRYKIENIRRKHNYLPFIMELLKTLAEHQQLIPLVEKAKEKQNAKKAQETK
# Summary of the method: as §1
# USP10 = USP10 (UniProt Q14694)
# Summary of the method: as §1
# USP15 = molecular target: T6, USP15 (UniProt Q9Y4E8)
# T6 sequence (whole entry): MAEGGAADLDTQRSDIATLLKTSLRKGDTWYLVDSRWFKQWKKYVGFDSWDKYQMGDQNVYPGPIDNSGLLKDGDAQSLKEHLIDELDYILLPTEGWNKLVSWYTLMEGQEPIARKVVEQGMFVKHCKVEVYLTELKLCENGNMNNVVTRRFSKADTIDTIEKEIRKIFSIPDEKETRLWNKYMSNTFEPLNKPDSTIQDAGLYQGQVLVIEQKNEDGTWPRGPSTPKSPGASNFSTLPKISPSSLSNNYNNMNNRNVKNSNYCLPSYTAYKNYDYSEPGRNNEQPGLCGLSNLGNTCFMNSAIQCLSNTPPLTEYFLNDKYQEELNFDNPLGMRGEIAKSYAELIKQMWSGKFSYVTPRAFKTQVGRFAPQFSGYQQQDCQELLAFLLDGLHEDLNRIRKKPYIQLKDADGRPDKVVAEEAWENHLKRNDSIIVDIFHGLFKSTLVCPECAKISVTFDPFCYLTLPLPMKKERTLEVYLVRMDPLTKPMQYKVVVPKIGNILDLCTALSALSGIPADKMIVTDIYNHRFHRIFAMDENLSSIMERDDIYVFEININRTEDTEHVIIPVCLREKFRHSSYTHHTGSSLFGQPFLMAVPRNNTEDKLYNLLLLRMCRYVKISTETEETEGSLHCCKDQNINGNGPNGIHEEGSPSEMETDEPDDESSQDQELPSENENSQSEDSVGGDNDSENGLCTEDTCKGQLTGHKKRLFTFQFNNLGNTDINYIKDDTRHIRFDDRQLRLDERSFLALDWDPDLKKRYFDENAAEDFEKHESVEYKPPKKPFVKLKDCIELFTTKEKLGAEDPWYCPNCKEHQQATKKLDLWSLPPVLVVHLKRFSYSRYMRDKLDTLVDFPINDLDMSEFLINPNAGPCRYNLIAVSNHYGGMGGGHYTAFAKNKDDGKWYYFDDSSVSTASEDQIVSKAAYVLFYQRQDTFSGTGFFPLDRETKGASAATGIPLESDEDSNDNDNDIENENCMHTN
# Summary of the method: as §1
# USP16 = USP16 (UniProt Q9Y5T5)
# Summary of the method: as §1
# Sequence of USP10 (Q14694 whole entry): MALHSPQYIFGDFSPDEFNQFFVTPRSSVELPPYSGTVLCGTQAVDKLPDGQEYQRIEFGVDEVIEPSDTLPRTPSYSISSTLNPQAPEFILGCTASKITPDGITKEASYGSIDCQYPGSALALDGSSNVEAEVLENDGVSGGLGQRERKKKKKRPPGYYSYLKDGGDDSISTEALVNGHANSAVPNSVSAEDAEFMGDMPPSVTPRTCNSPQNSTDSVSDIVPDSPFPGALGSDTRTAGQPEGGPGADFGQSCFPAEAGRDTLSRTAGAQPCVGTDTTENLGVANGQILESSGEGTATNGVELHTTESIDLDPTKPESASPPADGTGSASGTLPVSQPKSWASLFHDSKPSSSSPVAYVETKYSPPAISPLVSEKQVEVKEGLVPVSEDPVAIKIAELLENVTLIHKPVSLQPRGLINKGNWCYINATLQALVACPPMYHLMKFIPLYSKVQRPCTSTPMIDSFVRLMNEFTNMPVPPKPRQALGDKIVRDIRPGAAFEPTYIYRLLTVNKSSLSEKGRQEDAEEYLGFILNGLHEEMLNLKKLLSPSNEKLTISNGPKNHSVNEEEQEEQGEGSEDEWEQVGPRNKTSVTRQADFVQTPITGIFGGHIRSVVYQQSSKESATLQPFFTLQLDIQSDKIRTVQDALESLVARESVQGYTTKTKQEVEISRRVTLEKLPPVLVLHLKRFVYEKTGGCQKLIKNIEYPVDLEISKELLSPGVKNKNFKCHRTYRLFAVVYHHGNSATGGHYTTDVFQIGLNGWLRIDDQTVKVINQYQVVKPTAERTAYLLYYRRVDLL
# Sequence of UCHL1 (P09936 whole entry, looked up): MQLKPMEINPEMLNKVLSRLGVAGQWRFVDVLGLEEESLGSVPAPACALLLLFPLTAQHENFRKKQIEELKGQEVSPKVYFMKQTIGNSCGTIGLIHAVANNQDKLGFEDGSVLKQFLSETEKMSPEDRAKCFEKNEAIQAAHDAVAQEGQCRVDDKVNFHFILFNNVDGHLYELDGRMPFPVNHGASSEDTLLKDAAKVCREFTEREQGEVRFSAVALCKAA
# Sequence of USP16 (Q9Y5T5 whole entry, looked up): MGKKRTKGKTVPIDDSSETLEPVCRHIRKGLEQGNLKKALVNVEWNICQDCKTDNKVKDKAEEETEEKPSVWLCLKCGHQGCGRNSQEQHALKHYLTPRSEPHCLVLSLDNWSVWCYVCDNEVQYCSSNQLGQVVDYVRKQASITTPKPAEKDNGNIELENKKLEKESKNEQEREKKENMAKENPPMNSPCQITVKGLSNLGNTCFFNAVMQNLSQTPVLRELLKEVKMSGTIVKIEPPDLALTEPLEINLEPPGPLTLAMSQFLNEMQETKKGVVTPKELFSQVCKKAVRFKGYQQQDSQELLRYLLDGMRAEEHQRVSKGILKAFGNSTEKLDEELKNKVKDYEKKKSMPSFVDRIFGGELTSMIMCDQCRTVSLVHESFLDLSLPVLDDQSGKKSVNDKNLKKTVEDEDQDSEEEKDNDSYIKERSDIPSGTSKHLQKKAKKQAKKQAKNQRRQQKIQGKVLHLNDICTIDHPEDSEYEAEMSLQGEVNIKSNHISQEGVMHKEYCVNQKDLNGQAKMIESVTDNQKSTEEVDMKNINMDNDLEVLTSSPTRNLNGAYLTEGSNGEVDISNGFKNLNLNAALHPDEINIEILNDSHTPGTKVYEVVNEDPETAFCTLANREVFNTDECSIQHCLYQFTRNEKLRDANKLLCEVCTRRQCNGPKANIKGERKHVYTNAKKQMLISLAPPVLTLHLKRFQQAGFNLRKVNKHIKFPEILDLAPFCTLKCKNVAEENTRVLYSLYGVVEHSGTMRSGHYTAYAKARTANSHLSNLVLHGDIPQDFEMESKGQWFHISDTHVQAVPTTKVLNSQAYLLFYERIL
structure (smiles),measurement,setting,value
O=C(CCl)Nc1cccc(NC(=O)c2ccccc2)c1,log2 ratio of Biotin-Ahx-Ub-VS probe labelling,OTUD6B,0.292
same,log2 ratio of Biotin-Ahx-Ub-VS probe labelling,OTUD7B,-0.595
same,log2 ratio of Biotin-Ahx-Ub-VS probe labelling,PRPF8,0.0439
same,log2 ratio of Biotin-Ahx-Ub-VS probe labelling,PSMD7,0.102
same,log2 ratio of Biotin-Ahx-Ub-VS probe labelling,UCHL1,-1.07 (active)
same,log2 ratio of Biotin-Ahx-Ub-VS probe labelling,UCHL3,-0.427
same,log2 ratio of Biotin-Ahx-Ub-VS probe labelling,UCHL5,0.221
same,log2 ratio of Biotin-Ahx-Ub-VS probe labelling,USP10,-0.0488
same,log2 ratio of Biotin-Ahx-Ub-VS probe labelling,USP15,-0.0163
same,log2 ratio of Biotin-Ahx-Ub-VS probe labelling,USP16,0.163
